Compounds without any hit were thinned out: in the full panel of roughly 79,000, 15% have a hit. Values without a mark were called inactive. Active and inactive are the calls of the source. No stated cut-off is given here; in the data, active means growth inhibition above about 70%; inactive means the rest.
Columns and labels:
[1] = NCI Yeast Anticancer Drug Screen. Data for the rad50 strain (AID 155);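 further: 0% = growth of vehicle-only cultures of the same strain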; settings: S. cerevisiae rad50 strain growth inhibition; at 50.0 µM; hits give high values
Procedure, shortened: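 Cells are treated with compound, grown, and their growth is then scored against vehicle-only cultures of the same repair-deficient yeast strain.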

[2] = NCI Yeast Anticancer Drug Screen. Data for the mec2-1 strain (AID 157); settings: S. cerevisiae mec2-1 strain, at 50.0 µM, hits give high values
Procedure, shortened: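 Yeast mec2-1 mutant treated with compound. Readout: growth inhibition vs vehicle controls.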

[3] = NCI Yeast Anticancer Drug Screen. Data for the sgs1 mgt1 strain (AID 161);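 further: 0% = growth of cultures given vehicle only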; settings: S. cerevisiae sgs1 mgt1 strain, at 50.0 µM, hits give high values
Procedure, shortened: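 Mutant yeast exposed to compound; growth scored against vehicle-only wells.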

[4] = NCI Yeast Anticancer Drug Screen. Data for the cln2 rad14 strain (AID 165);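 further: 0% = growth equal to vehicle treated cultures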; settings: S. cerevisiae cln2 rad14 strain, at 50.0 µM, hits give high values
Procedure, shortened: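 cln2 rad14 yeast strain; compound exposure; growth inhibition read vs vehicle controls.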

[5] = NCI Yeast Anticancer Drug Screen. Data for the bub3 strain (AID 167); settings: S. cerevisiae bub3 mutant strain, at 50.0 µM, hits give high values
Procedure, shortened: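 Part of a panel of yeast mutants defective in DNA damage repair or cell cycle regulation. Each strain is grown with compound, and inhibition is calculated relative to solvent-treated cultures.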

[6] = NCI Yeast Anticancer Drug Screen. Data for the mlh1 rad18 strain (AID 175); settings: S. cerevisiae mlh1 rad18 strain growth inhibition; at 50.0 µM; hits give high values
Procedure, shortened: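 Yeast w/ defined DNA-repair lesions; compound exposure; growth vs vehicle controls → % inhibition.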

Row | SMILES | growth inhibition [1] | growth inhibition [2] | growth inhibition [3] | growth inhibition [4] | growth inhibition [5] | growth inhibition [6]
1 | CC12CC/C(=C3/C=CC(=O)S3)C=C1CCC1C2CCC2(C)C(O)CCC12 (stereo not given) | 23.9% | -5.55% | 4.95% | 10.3% | -19.6% | 15.8%
2 | COc1nc(N2CCNCC2)nc2c1CCCC2 | 4.85% | -10.7% | -21.1% | 17.8% | -0.75% | -0.45%
3 | COC(=O)C1=C(O)C(C(=O)OC)C2/C(=[N+](/[O-])O)c3c(cc([N+](=O)[O-])cc3[N+](=O)[O-])C1C2[N+](=O)[O-] (stereo not given) | 75.8% (active) | 81% (active) | 87.8% (active) | 66.3% | 67.8% | 90.7% (active)
4 | CCOC(=O)C(C#N)c1ccccc1 (stereo not given) | 22.3% | 19.1% | 18% | 14.1% | -9.55% | 43.4%
5 | CCC1(CCBr)C(=O)NC(=O)NC1=O | -33.6% | 3.35% | 11.8% | -34.5% | 21.6% | 2.3%
6 | CC1(C)O[C@]2(C)CC[C@@H]1[C@@H](O)[C@@H]2N1CCCC1 | 1.75% | -8.6% | -6.75% | -33.4% | -6.75% | 0.15%
7 | O=C(CC(=O)C(F)(F)F)c1ccco1.[Co] | -16.5% | -17.2% | -16.5% | -10.5% | -7.8% | 3.55%
8 | Cc1cccc(C)c1NC(N)=S | 3.85% | 6.15% | -10.6% | -86.7% | 6% | 3.25%
9 | N#Cc1ccc(/C=C/C(=O)O)cc1 | 17.2% | -10.4% | -9.15% | -60.2% | -9.9% | -4.3%
10 | CCCCCCCCCCC[CH2][Hg][Cl] | 8.6% | 3.15% | 12.4% | -18.6% | -3.45% | -3.1%
11 | [Cl][Sn]1([Cl])[CH2]CCCCCC[CH2][Sn]([Cl])([Cl])[CH2]CCCCCC[CH2]1 | 26.4% | 6.75% | 24.1% | 33.8% | -2.05% | 18.7%
12 | CCOP(=S)(Oc1ccccc1[N+](=O)[O-])c1ccccc1 (stereo not given) | 6.85% | 7.4% | 12.6% | 25.8% | 18.9% | 10.2%
13 | O=C(O)C(=O)O.[NH2-].[NH2-].[Pt+2] | 8.3% | -4.9% | 0.15% | -5.05% | 2.6% | -3.8%
14 | [CH3][Sb]1([Br])[CH2]CC[CH2]1 | 6.8% | 15.2% | 5.85% | -1.6% | -11.8% | 3.05%
15 | N#CC(N)c1ccccc1 (stereo not given) | 13.7% | -14.9% | 17.4% | 1.45% | 14.1% | 12.6%
16 | CCC[CH2][Sn]([CH2]CCC)([O]C(=O)CN)[O]C(=O)CN | 29.9% | 17.9% | 35.4% | 22% | 19.1% | 44.1%
17 | O=NN(c1ccccc1)c1ccccc1 | 12.2% | 9.8% | -8.6% | -22.3% | -10.1% | 34.5%
18 | CCOP(O)OCC | 0.6% | 11.4% | -5.25% | 23.9% | -5.2% | -1.35%
19 | OCCN=Cc1c[nH]c2ccccc12 | -49.9% | -42.9% | -28.1% | 3.85% | -42.5% | -13.9%
20 | C1CN([PH+](N2CC2)N2CC2)CCO1.C1CN([PH+](N2CC2)N2CC2)CCO1.[Cl][Pt][Cl] | 5.3% | 26.6% | 10% | -8.85% | -3.35% | 22.7%

Row | SMILES | growth inhibition [1] | growth inhibition [2] | growth inhibition [3] | growth inhibition [4] | growth inhibition [5] | growth inhibition [6]
21 | O=C(O)C(F)(F)F.O=C(O)C(F)(F)F.[C-]#[O+].[Ru].c1ccc([PH+](c2ccccc2)c2ccccc2)cc1.c1ccc([PH+](c2ccccc2)c2ccccc2)cc1 | 1.5% | 22.2% | 21.9% | -7.45% | -14.9% | 14.3%
22 | [CH3][Sn]([CH3])([O]S(=O)c1ccc(Cl)cc1)[O]S(=O)c1ccc(Cl)cc1 (stereo not given) | 15.7% | -9.3% | -19.8% | 14.7% | -4.7% | -11.1%
23 | O=C(C(F)(F)Cl)C(F)(F)Cl | 13.8% | -14.9% | 6.85% | 15.6% | -15.2% | 24.3%
24 | CC(C)c1cc(C(C)C)c(S(=O)(=O)N=[N+]=[N-])c(C(C)C)c1 | 12.6% | -0.8% | -31.4% | -8.3% | -16.9% | -7.95%
25 | O=C1N=NC(Cl)c2ccccc21 (stereo not given) | -20.6% | -13.5% | -19.1% | 2.65% | -17.9% | -10.8%
26 | CC(C)(C)[CH2][Sn]([Cl])([CH2]C(C)(C)C)[CH2]C(C)(C)C | 99% (active) | 99.3% (active) | 21.8% | 99% (active) | 99.2% (active) | 99% (active)
27 | Cc1cc(O)c2c(c1)OC(C)(C)C1=C2CC(C)CC1 (stereo not given) | -6.4% | 10.8% | -1.05% | -52.8% | -16.1% | -21.9%
28 | COc1ccc2c(c1)CC1N(C)CCC13CCCCC23 (stereo not given) | 41.8% | 19.5% | -1.2% | 2.1% | -11.4% | -70.4%
29 | CC1CN=C(Nc2ccc(F)cc2F)S1 (stereo not given) | -9.1% | -8.6% | -65.7% | -24.4% | 12.5% | -36.6%
30 | COP(=O)(OC)O/C(=C(/OP(=O)(OC)OC)c1ccccc1)c1ccccc1 | 35.5% | 14.3% | 0.1% | 24.1% | -1.35% | 25.1%
31 | c1ccc(N2CCNCC2)cc1 | -11.3% | 4.45% | -27.2% | -28.6% | -0.8% | -1.5%
32 | O=NNc1ncc([N+](=O)[O-])cn1 | -1.05% | 5.35% | -5.9% | -23.4% | -5% | -8.4%
33 | CCOP(=O)(OCC)O/N=C(/CC)c1ccccc1 | 5.35% | -8.75% | 11.4% | -13.4% | -1.55% | -12.1%
34 | N#CCc1ccccc1.N#CCc1ccccc1.[C-]#[O+].[C-]#[O+].[C-]#[O+].[C-]#[O+].[W] | -10.9% | -16.2% | -7.1% | -33.2% | -5.05% | -11.3%
35 | CCCN(C)C(C)(C)C(=O)c1ccccc1 | 8.8% | -3.95% | -20.2% | -10.2% | -18.9% | -8.1%
36 | CCC[P+](CCC)(CCC)CCCCCCCCCC[P+](CCC)(CCC)CCC | -2.65% | -13% | 2.05% | -21.2% | -1.15% | -0.5%
37 | CC1(C)N=C(N)N=C(N)N1c1cccc(CCCCc2ccc(S(=O)(=O)F)c(Cl)c2)c1 | 99.5% (active) | 99.7% (active) | 99.5% (active) | 99.4% (active) | 99.3% (active) | 99.7% (active)
38 | c1ccc(CC[N+]23CC[N+](CCc4ccccc4)(CC2)C3)cc1 | 27.9% | 3.2% | 1.4% | -25.6% | 4.5% | 16%
39 | COc1ccc(N2C(=O)C3C4c5ccccc5C(C3C2=O)[n+]2ccccc24)cc1 (stereo not given) | 27.2% | -14.1% | 9.7% | -49.5% | -0.45% | 10.6%
40 | CC(C)(C)N1COC2CCCCC21 (stereo not given) | 17.4% | -3.2% | 4.65% | -4.25% | 16.4% | 14.6%

— PubChem BioAssay (NCI)
